Lassa entry inh: Lassa virus entry inhibition; Lassa virus pseudotype entry inhibition, cell reporter; Potency, µM (doses to about 37.9 µM), usual class: inhibitors; 300,000 tested, 1.2% active; AID 540256; calls by dose curve; tested in HEK293 cells; further: nearly all actives have a fitted effect of over 50% in size
MARV entry inh: blocks Marburg virus binding to or entry into cells; Marburg virus pseudotyped entry inhibition, cell reporter; Potency, µM (series often up to 37.8 µM), actives largely listed as inhibitors; 300,000 tested, 1.8% active; calls by dose curve; tested in HEK293 cells
Pf growth 48h: P. falciparum growth inhibition at 48 hours (one generation); P. falciparum luciferase growth in erythrocytes, 48 h; Potency, µM (series often up to 28.7 µM), usual class: inhibitors; 310,000 tested, 5.9% active; AID 504832
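Parasite viability was followed by luminescence of a genomically integrated firefly luciferase. Cultures held 0.1% parasitemia at 2% hematocrit (final), incubated under 5% CO2 at 37 C.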
Shiga inhibitor: Shiga toxin inhibition; Vero cells, Shiga toxin protein synthesis inhibition reporter; inhibition, % at 38.7 µM; 290,000 tested, 9.2% active; in the data active means inhibition mostly above about 28%, no sharp cut-off; inactive means mostly below about 43%
CHX counter: counter-screen for Shiga toxin inhibitors: cycloheximide protein synthesis inhibition; cell reporter, cycloheximide protein synthesis inhibition counterscreen; max response, %; 300,000 tested, 12% active; AID 2314; in the data active means max response mostly above about 13%, no sharp cut-off; inactive means mostly below about 14%; further: read at 38.3 µM for the half of the compounds with a filed dose
Pf growth 96h: P. falciparum growth inhibition at 96 hours; P. falciparum luciferase reporter growth, 96 h; 320,000 tested, 6.9% active; Potency, µM (series often up to 28.7 µM), actives largely listed as inhibitors; AID 504834
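96 h incubation, 37 C, 5% CO2, of luciferase-reporter P. falciparum-infected RBCs (2% hematocrit, 0.05% parasitemia final) with test compounds; endpoint luminescence.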
Hits are given with their value; – = inactive; ? = inconclusive; · = no result given; [ ] = dose if it differs, or a comment. In the library only some 19% were active in any assay of this set; here they are far more common. Unless noted, the call rests on the fitted dose curve; in most records, active means well fitted inhibition curve with a large enough effect; inconclusive means small, poorly fitted or top-dose-only effect, or another doubt; inactive means no such curve, though single readings can be large or run the other way.

SMILES	Lassa entry inh	MARV entry inh	Pf growth 48h	Shiga inhibitor	CHX counter	Pf growth 96h
C/C(CCC(C)C)=N\Nc1cc(C)c2ccccc2n1	–	?	?	–	–	17µM
CN(C)c1ccc(C(=O)C(=O)c2ccccc2)cc1	·	·	–	66.7	48.7	?
COc1ccc2oc(C(=O)NCCC(C)C)c(C)c2c1	?	?	–	–	58.1	–
COc1ccc(N2CCN(C(c3cccs3)C(C)NC(=O)C(=O)N3CCCCC3)CC2)cc1 (stereo unspecified)	·	·	?	–	–	12µM
CCOC(=O)/C(C#N)=C1/C=Cc2ccccc2N1CC	–	–	–	–	–	·
COc1ccc(/C([O-])=C(/C(=S)Nc2ccc(C)c(C)c2)n2c[n+](C)c3ccccc32)cc1OC	–	–	?	–	–	–
COc1ccccc1-n1c(CNc2c(C)cccc2C)nnc1SCC(=O)N1CCOCC1	–	–	–	–	–	12µM
O=C(O)Cc1ccc(N=Nc2c(O)c(C(=O)O)cc3ccccc23)cc1	–	–	–	132.8	56.0	?
COc1cc(OC)cc(-c2nnc(SCc3cccnc3)o2)c1	–	–	–	–	17.0	?
COc1cccc(N2CCN(c3ncnc4c3[nH]c3ccc(F)cc34)CC2C)c1 (stereo unspecified)	2.82µM	?	?	–	–	–
O=C(Nc1ccc2ccccc2c1)c1ccc(Br)o1	?	?	–	86.5	43.1	–
Cc1cc(NS(=O)(=O)c2ccc(NC(=O)Nc3ccc4c(c3)OCO4)cc2)no1	?	–	–	35	–	–
Cc1ccc2oc(C(=O)N(CCO)Cc3ccccc3)c(C)c2c1	–	–	–	–	–	–
Cc1ccccc1C(=O)OCC(=O)NCc1ccco1	–	–	·	·	·	·
Cc1onc(-c2ccccc2)c1C(=O)N/N=C/c1c[nH]c2ccccc12	10µM	–	–	–	–	–
CCc1ccc(NC(=S)NC(=O)CC(C)C)cc1	?	–	–	19	70	–
COc1ccc(NC(=O)c2ccc(C(=O)c3cc(OC)ccc3OC)cc2)cc1	–	–	–	–	–	–
COc1ccc(-c2cn3cccnc3n2)cc1Br	?	?	–	99	15	–
CC(C)CCNc1nc2c(c(=O)[nH]c(=O)n2C)n1CC(O)COC(C)C (stereo unspecified)	–	–	–	–	–	–
CC(=O)N/N=C\c1cccc(OC/C=C/c2ccccc2)c1	·	·	–	159	59	–
O=S1OC(c2ccccc2)c2cc(Cl)ccc21 (stereo unspecified)	·	·	–	·	·	–
Fc1cc2nc(-c3ccncc3)[nH]c2cc1F	–	–	?	–	24	1.9µM
N#Cc1ccc(Oc2ccc(S(=O)(=O)N3CCCC3)cn2)cc1	–	–	–	·	·	–
CCN(CC(=O)Nc1ccc(C(=O)Nc2ccc(OC)cc2)cc1)Cc1nc2ccccc2c(=O)[nH]1	·	·	?	–	–	?
COc1ccc(S(=O)(=O)N2CCOCC2)cc1NC(=O)c1ccc2c(c1)OCO2	·	·	–	·	·	–
SMILES	Lassa entry inh	MARV entry inh	Pf growth 48h	Shiga inhibitor	CHX counter	Pf growth 96h
COCCCNC(=O)C1CCN(c2nc(C)cc(C)n2)CC1	–	–	–	–	–	5.2µM
NC(=O)c1nsc(C(=O)N(CCc2ccccc2)C(C(=O)NC2CCCC2)c2ccco2)c1N (stereo unspecified)	–	–	?	–	–	10.4µM
O=C(NCCOCCOCCNC(=O)c1cccnc1)c1cccnc1	–	–	–	–	16.7	–[5.75 µM]
COc1ccc(NC(=O)c2c(C)cc(=O)oc2C)c(OC)c1	–	–	–	–	–	–
CC(=O)c1cccc(N(C(=O)c2cnccn2)C(C(=O)NCc2ccccc2)c2ccco2)c1 (stereo unspecified)	–	–	?	–	–	–
O=S(=O)(Nc1ccccc1)c1ccc(-c2csnn2)cc1	–	–	–	–	–	–
COc1ccc(OCCn2c(C)c(/C=N/n3cnnc3)c3ccccc32)cc1	–	–	?	–	–	12µM
Cn1c2ccccc2c2c(C(=O)NCC3CCCO3)cn(C3CCCC3)c(=O)c21 (stereo unspecified)	–	–	?	–	–	4.1µM
CCn1c(SCC(=O)Nc2cccc(NC(=O)c3cccs3)c2)nnc1-c1ccncc1	–	?	?	–	–	·
Cc1ccc(NC(=O)Cn2nnc(C(=O)Nc3ccc(F)c(Cl)c3)c2N)cc1	·	·	–	–	–	–
CCOC(=O)c1nnc(-c2ccccc2)o1	?	–	–	–	–	–

Bioassay records (PubChem BioAssay)
